# Assay results: PubChem BioAssay (NCI)
# About 79,000 compounds went through this panel and 15% of them were active in at least one assay; those are over-represented in the sample as a whole. Values without a mark were called inactive. Activity calls are given as the source filed them. Rule as the data show it: active = growth inhibition above about 70%; inactive = the rest.
# Columns and labels:
# [1] = NCI Yeast Anticancer Drug Screen. Data for the rad50 strain (AID 155);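 also: 0% = growth of vehicle-only cultures of the same strain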; settings: S. cerevisiae rad50 strain growth inhibition; at 50.0 µM; stronger effect = higher value
# Method in brief: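 A DNA repair-deficient yeast mutant serves as the test organism; compound-induced growth inhibition is calculated against vehicle-treated cells.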
# [2] = NCI Yeast Anticancer Drug Screen. Data for the mec2-1 strain (AID 157); settings: S. cerevisiae mec2-1 strain, at 50.0 µM, stronger effect = higher value
# Method in brief: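 Each compound was tested on mec2-1 yeast, a strain altered in DNA damage repair or cell cycle control. Growth inhibition is reported relative to vehicle.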
# [3] = NCI Yeast Anticancer Drug Screen. Data for the sgs1 mgt1 strain (AID 161);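 also: 0% = growth of cultures given vehicle only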; settings: S. cerevisiae sgs1 mgt1 strain, at 50.0 µM, stronger effect = higher value
# Method in brief: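 Genetically altered yeast, compound exposure, growth inhibition relative to vehicle.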
# [4] = NCI Yeast Anticancer Drug Screen. Data for the cln2 rad14 strain (AID 165);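 also: 0% = growth equal to vehicle treated cultures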; settings: S. cerevisiae cln2 rad14 strain, at 50.0 µM, stronger effect = higher value
# Method in brief: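 Test compounds were added to cln2 rad14 yeast cultures; inhibition of growth was then determined by comparison with vehicle treatment.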
# [5] = NCI Yeast Anticancer Drug Screen. Data for the bub3 strain (AID 167); settings: S. cerevisiae bub3 mutant strain, at 50.0 µM, stronger effect = higher value
# Method in brief: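 Inhibition values come from growth of compound-treated mutant yeast normalised to vehicle-treated controls.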
# [6] = NCI Yeast Anticancer Drug Screen. Data for the mlh1 rad18 strain (AID 175); settings: S. cerevisiae mlh1 rad18 strain growth inhibition; at 50.0 µM; stronger effect = higher value
# Method in brief: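 Inhibition values reflect reduced growth of mutant yeast versus vehicle-treated controls following compound exposure; the mutations affect DNA damage repair.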
SMILES,growth inhibition [1],growth inhibition [2],growth inhibition [3],growth inhibition [4],growth inhibition [5],growth inhibition [6]
CC1=CC(=C2C=CC(=O)C=C2)C=C(C)N1C,5.6%,-5.55%,-8.05%,-4.5%,2.4%,-3.65%
CN(C)c1cc[n+](-c2c([O-])c3ccccc3n(-c3ccccc3)c2=O)cc1,20.1%,6.1%,14.2%,12.7%,4.8%,21%
CC(=O)c1cccc(C(C)=O)c1N=Cc1ccc(Cl)cc1,-30.3%,-27.9%,-26.4%,-11.8%,-18.1%,-18.9%
COc1cc(/C=C(\C#N)c2ccccc2)cc(OC)c1,43.8%,-13.5%,-9.6%,-9.8%,17.4%,-28.9%
CCCCOc1ccc2c(c1)CC[C@@H]1[C@@H]2CC[C@]2(C)C(=O)N(CCCC)C(=O)C[C@@H]12,5%,-3.25%,16.4%,-17.1%,16.5%,4.2%
O=Cc1c(Cl)c(Cl)c(Cl)c(Cl)c1Cl,-2.3%,6.3%,16.9%,-39.6%,4.6%,51.1%
CCCCCCCCCCCCCCCCCCCCCCOC(=O)CCC(=O)OCCCCCCCCCCCCCCCCCCCCCC,17.2%,-44.3%,17.4%,-0.95%,-10.8%,5.75%
CCCCCC(/C=C/[C@@H]1[C@H]2CC(=O)O[C@H]2C[C@H]1N1CCOCC1)OC1CCCO1 (stereo partly specified),0.2%,-6.3%,11.8%,-35.1%,-29.6%,11.8%
COCC(=O)C(C(C)=O)C(c1ccc(N(C)C)cc1)C(C(C)=O)C(=O)COC (stereo unspecified),-12.2%,-10.6%,-12.7%,-69.7%,2.8%,-9.35%
CCC(c1ccc(OCC(=O)N2CC2)cc1)C(CC)c1ccc(OCC(=O)N2CC2)cc1 (stereo unspecified),11.8%,10.3%,13.5%,17.8%,-0.35%,1.75%
COc1ccc(C2C(N)=NCC2c2ccccn2)cc1 (stereo unspecified),-21.9%,-17.6%,-12.4%,16.1%,-9.55%,-12.3%
O=[N+]([O-])c1ccc(SC2=NCCCN2C2CCCCC2)c(Cl)c1,-0.1%,-13.9%,12.8%,13.8%,12.6%,-9%
Clc1ccc2c(c1)CCc1cccnc1C2=C1CCNCC1,8.55%,-4.5%,-20.6%,16.1%,0.4%,-15.1%
NC(=O)Cc1c(F)c(F)c(F)c(F)c1F,9.95%,-20.5%,-0.95%,8.85%,28.8%,5.3%
O=C1CCCNC(=O)CCCN1,15%,-9.55%,-5.45%,-40.5%,-14.3%,-5.9%
N#CCCOCCN1CCN(c2cccc(Cl)c2)CC1,9.85%,-7.8%,12%,-2.6%,51.6%,23.1%
CC(C(=O)O)C1(O)CCCCC1 (stereo unspecified),0.6%,-13.9%,-8.4%,-25.4%,13.7%,-8.4%
O=C1COC(c2ccccc2O)=NN1CCCN1CCCC1,12.9%,-23.8%,21%,-3.4%,14.1%,25.3%
O=C(CN1C(=O)c2ccccc2C1=O)NCCO,-26.8%,-29.1%,-11.8%,-11.7%,-29.1%,-17.2%
O=C1CC(c2ccccc2)NCN1 (stereo unspecified),3.95%,1%,7.1%,2.2%,-2.4%,8.3%
O=C1NC(=O)C(CCBr)N1 (stereo unspecified),-21.1%,-6.85%,-10.3%,-3.8%,-13.8%,5.7%

SMILES,growth inhibition [1],growth inhibition [2],growth inhibition [3],growth inhibition [4],growth inhibition [5],growth inhibition [6]
O=c1[nH]c(=S)c2cncnc2n1C1OC(CO)C(O)C1O (stereo unspecified),15.8%,11.8%,-6.6%,10.2%,-28.3%,-26.4%
COc1ccc(S(=O)(=O)Nc2cccc(C(F)(F)F)c2)cc1,99% (active),99.7% (active),99.5% (active),98.5% (active),99.3% (active),99.5% (active)
Nc1nc2c(c(=O)[nH]1)C(c1ccc(Cl)cc1)C=C(c1ccccc1)N2 (stereo unspecified),5.6%,14.8%,3.8%,-1.85%,-4.75%,-33.5%
CCOC(=O)c1c(N=P(c2ccccc2)(c2ccccc2)c2ccccc2)nnc(-c2ccccc2)c1-c1ccccc1,-36.4%,-15.4%,10.9%,1.85%,-6.55%,6.5%
CN1CCCNCCN(CCc2ccccn2)CCCN(C)CC1,2.75%,-1.5%,-12.5%,-7.75%,0.15%,6.65%
CC(C)NCCN,17.4%,0.3%,18.8%,11.3%,12.7%,23.4%
NCCCn1[nH]c(=O)c2cccnc2c1=O,-62.9%,-19%,-19%,-74%,-3.8%,-16.3%
CCOC(=O)C(C#N)=C1c2ccccc2Oc2ccccc21,-3.7%,0.9%,-2%,-46%,6.95%,-1.15%
O=c1ccn(-c2ccccn2)c(=O)n1-c1ccccn1,18.9%,-15.9%,2.95%,24.3%,-6.35%,-31.8%
C=CCCCC1(c2ccccc2)C(=O)Oc2ccccc21 (stereo unspecified),29.6%,2.55%,-0.55%,15.6%,12.8%,-2.75%
CN(C(=N)N)c1ccc(C(=O)Oc2ccc([N+](=O)[O-])cc2)cc1,14.8%,12.8%,29.6%,1.35%,15.1%,17.1%
Cc1ccc2c(c1)P(=O)(O)c1cc(C)ccc1O2,-45.4%,-13.2%,23.6%,3.2%,-9.6%,-8.55%
CNc1ccc(C(=O)N(C(=O)NC2CCCCC2)C2CCCCC2)cc1,-6.65%,-5.6%,4.7%,-6.85%,-1.95%,5.15%
Cc1cc(C)c(N)c(C)n1,-14.8%,-9.6%,-22.1%,-1.25%,1.1%,11.9%
Cc1cc(C)c(C)c(Br)c1,5%,4.6%,-0.55%,-33.1%,2.4%,4.9%
CSc1cccc(N)c1,-23.6%,-12.4%,-46.1%,6.1%,-6.8%,-5.65%
c1ccc2c(c1)Nc1nsnc1N2,3.8%,-9.4%,-6%,13.8%,13.2%,2.25%
CC(NC(=O)OC(C)(C)C)C(=O)C(N)=O (stereo unspecified),-16.2%,2.7%,-27.9%,19.1%,8.25%,-11.5%
CCCCCCN1CCc2c(C)c(C#N)c3nc4ccccc4n3c21,-8.45%,-8.05%,-0.95%,10.9%,19.1%,21.8%
O=c1ccc2ccc(O)c(O)c2o1,-10.9%,-5.3%,12.9%,18.1%,30.7%,1.5%
